From PubChem
Compounds with a hit are over-represented: about 3.9% of the library has one in this group of screens.
HSP90 inh – HSP90 inhibitors, primary screen, cell lysate, luminescence; Heat shock protein HSP 90 (rabbit reticulocyte lysate; luciferase refolding); 290,000 tested, 0.91% active; Rabbit reticulocyte lysate, luciferase refolding luminescence, 3 h; inhibition, % at 5.6 µM;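 active = inhibition above the screen-wide mean plus 3 SD, computed separately per campaign, cut at about 16% in these data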;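 note: 0% = DMSO wells and 100% = 60 µM geldanamycin wells; inhibitors lower the luminescence because luciferase stays unfolded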
aSyn 5UTR inh – MLPCN primary screen, SNCA 5' untranslated region; alpha-synuclein 5'UTR reporter, inhibitor activity; inhibition, % (tested at 7.5 µM); 300,000 tested, 0.82% active; in the data active = inhibition above about 60%; inconclusive = no clear call, values can overlap the other calls;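 note: H4 neuroglioblastoma cells stably carrying SNCA 5'UTR luciferase fusion; 0% = DMSO wells and 100% = positive control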
TROY NFkB inh – inhibitors of TROY-driven NF-kB signaling, primary screen, Q293 LMP1-TROYcd cells, NF-kB luciferase, uHTS. Q293 LMP1-TROYcd NF-kB luciferase reporter, 4 h. inhibition, % at 10 µM. 360,000 tested, 0.98% active. AID 1347056, 2019;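 active = compounds whose plate-normalised and pattern-corrected inhibition of the luciferase reporter signal at the single screening dose is 50% or more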
TWEAK Fn14 block – inhibitors of TWEAK-Fn14 signaling, primary screen, luciferase reporter cells, uHTS; TWEAK-stimulated Fn14 reporter cells, luciferase luminescence, 8 h; AID 1159606, 2016; inhibition, % at 10 µM; 360,000 tested, 2% active; in the data active = inhibition above about 50%
HIF-2a block – HIF-2a reporter inhibitors, primary screen, luminescence, 786-0 RCC cells; 786-0 RCC cells HIF-2a reporter, luciferase luminescence, overnight; inhibition, % at 18.8 µM; 360,000 tested, 0.72% active; AID 624352, 2012;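 active = inhibition of the luminescence signal of 40% or more relative to plate controls, in a single-dose primary screen at 18.75 µM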
C8 TRAIL sens – viability loss with TRAIL in NB7+C8 cells, primary screen, TRAIL sensitizer project, cell-based, ATPlite luminescence; inhibition (viability loss, TRAIL sensitization), % at 10 µM; 360,000 tested, 1% active; AID 624354, 2012;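 active = compounds causing at least 50% loss of cell viability in the single-dose screen, relative to plate controls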
HSP90 inh confirm – HSP90 inhibitors, confirmation, cell lysate, luminescence | inhibition, % at 5.9 µM | shares compounds with HSP90 inh | 2,300 tested, 64% active | rabbit reticulocyte lysate, luciferase refolding luminescence, 3 h | AID 1846, 2009; in the data active = inhibition above about 18%;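 note: 0% = vehicle wells and 100% = reference inhibitor wells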
FLuc counter – firefly luciferase inhibitors, HSP90 counter-screen, confirmation, artefact control for HSP90 inhibitor project, biochemical, luminescence, triplicate. shares compounds with HSP90 inh. purified native firefly luciferase. inhibition, % at 5.9 µM. 2,300 tested, 48% active. AID 1847, 2009;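 active = inhibition above the mean inhibition of all tested sample wells plus 3 SD, cut at about 10% in these data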;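 note: 0% = DMSO with luciferase and 100% = wells lacking luciferase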
Target sequence (P08659 whole entry, looked up): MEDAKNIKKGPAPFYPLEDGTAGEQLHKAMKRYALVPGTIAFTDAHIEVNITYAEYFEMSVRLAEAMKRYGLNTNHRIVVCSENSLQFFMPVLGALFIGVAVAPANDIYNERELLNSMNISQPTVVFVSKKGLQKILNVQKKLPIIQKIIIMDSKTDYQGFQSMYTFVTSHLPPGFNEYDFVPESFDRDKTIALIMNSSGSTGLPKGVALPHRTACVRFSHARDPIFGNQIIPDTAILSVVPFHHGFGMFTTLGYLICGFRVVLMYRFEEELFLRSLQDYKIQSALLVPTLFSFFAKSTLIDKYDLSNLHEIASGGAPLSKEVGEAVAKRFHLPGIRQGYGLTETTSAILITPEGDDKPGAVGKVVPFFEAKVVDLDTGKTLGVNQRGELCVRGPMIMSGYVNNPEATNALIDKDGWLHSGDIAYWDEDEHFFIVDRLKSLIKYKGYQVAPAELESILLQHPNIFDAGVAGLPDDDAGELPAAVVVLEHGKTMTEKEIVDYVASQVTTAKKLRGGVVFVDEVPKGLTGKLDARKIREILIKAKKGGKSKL
Active calls of the source: *; ? = inconclusive; nt = no result given; ! = a repeat was not active.

SMILES	HSP90 inh	aSyn 5UTR inh	TROY NFkB inh	TWEAK Fn14 block	HIF-2a block	C8 TRAIL sens	HSP90 inh confirm	FLuc counter
Cc1nc(Nc2ccccc2)sc1C(=O)c1ccccc1	-1	-68	-33	-2	-235	-3	nt	nt
CCOC(=O)Cc1csc(NC(=O)Cc2ccc(Cl)cc2)n1	1	-5	16	13	6	-9	nt	nt
CCCCn1c(NC(=O)c2ccccc2Cl)c(C#N)c2nc3ccccc3nc21	59*	10	76*	-32	7	27	46*	2
CNc1cncc(-c2cccnc2)n1	nt	nt	-1	10	5	-10	nt	nt
Cc1ccc(C(=O)OCC(=O)c2cc(C)n(CC3CCCO3)c2C)cc1 (stereo not drawn)	32*	-161	72*	64*	-92	32	35*	32*
C/C(=N\Nc1ccc(Cl)c(C(=O)O)c1)c1ccccn1	40*	-1	-67	-4	-13	-9	3	-14
CCOC(=O)[C@]12CCCC=C1N(Cc1ccc3c(c1)OCO3)C(=O)[C@H](CC(=O)NCCCN1CCCC1=O)C2	nt	nt	-29	19	11	0	nt	nt
Cc1ccc([C@H]2C[C@H](n3cc(C4CC4)nn3)[C@@H](O)CN2CC2CCCCC2)cc1	nt	nt	8	-18	5	9	nt	nt
COc1ccc(C(=O)Nc2ccc3ncccc3c2)cc1	29*	25	38	75*	-49	83*	49*	29*
COc1ccc(C(=O)O)cc1S(=O)(=O)N1CCN(c2ccccn2)CC1	17*	10	-17	20	12	-1	-7	-13
COCCN1C(=O)C(C(=O)OC)CC2=C1CC(C)(C)CC2=O (stereo not drawn)	nt	nt	-20	20	9	-11	nt	nt
O=C(CNC(=O)Cc1ccc(Cl)cc1)NCC(=O)N1CCCCC1	23*	2	-6	-6	5	5	-3	-7
CN(C)c1ccc(NC(=O)c2cnsn2)cc1	26*	-18	31	74*	-26	29	48*	40*
Cc1cc2ncc(-c3ccc(Cl)cc3)c(N)n2n1	-2	-117	-55	-10	-233	35	nt	nt
CCCOc1ccc(C2Nc3cccc4cccc(c34)N2)cc1	39*	-40	-19	14	-34	-5	18*	-17
CC(=O)c1cccc(NS(=O)(=O)c2ccc(N/C=C\C(=O)c3ccc(C)cc3)cc2)c1	4	10	24	12	6	34	nt	nt
COC(=O)[C@]1(C)N[C@H](CN(C)S(=O)(=O)c2ccc(OC(F)(F)F)cc2)[C@@H]2C(=O)N(C)C(=O)[C@@H]21	nt	nt	-26	-13	1	7	nt	nt
C[n+]1ccc(/C=C/c2cccs2)cc1	28*	1	-5	-7	17	1	0	-4
C=CCC1(CC=C)CCCN1C(=O)c1ccc2oc(CCCC)nc2c1	nt	nt	-54	-25	-179	-7	nt	nt
O=C(COC(=O)c1cccs1)c1ccc2ccccc2c1	0	-121	-70	-12	-148	-6	nt	nt
CCc1cc2c(=O)c(-c3nc(C)cs3)coc2cc1O	0	-145	-63	-19	-166	11	nt	nt
Cc1cc(N2CCC(C(=O)NC3CC3)CC2)nc(-c2ccccc2)n1	5	2	3	3	8	-4	nt	nt
Cn1cccc1/C=N/N1CCN(c2ccccc2)CC1	21*	4	-6	16	-41	0	6	-9
CCOc1ccc(-c2nc(CN3CCCCC3CCn3cccn3)c(C)o2)cc1 (stereo not drawn)	18*	-20	-21	-1	-52	4	36*	0
COc1ccc(/C=C2\CCCCC2=O)cc1	nt	-50	-13	-23	-95	-1	nt	nt
SMILES	HSP90 inh	aSyn 5UTR inh	TROY NFkB inh	TWEAK Fn14 block	HIF-2a block	C8 TRAIL sens	HSP90 inh confirm	FLuc counter
Nc1c(-c2ccccc2)cnn1-c1ccc(C(=O)O)cc1	25*	-130	-29	54*	-81	5	42*	4
COc1ccc2cc(-c3ccccc3)ncc2c1	20*	-65	-27	42	-187	62*	24*	10*
CCN(CC)c1ccc(C2Nc3cccc4cccc(c34)N2)cc1	57*	-171	-46	-2	-43	15	2	-7
N=c1sccn1CC(=O)Nc1ccc([N+](=O)[O-])cc1Cl	21*	-4	3	6	11	-9	4	4
CC(NS(=O)(=O)c1cccc(C(=O)NCc2ccncc2)c1)c1ccccc1 (stereo not drawn)	nt	nt	-9	1	19	-11	nt	nt
Nc1cc(-c2ccccc2)ccc1O	24*!	-118	-2	-39	-68	7	80*	-18
Cc1nnc(N/N=C/c2cc(C)n(-c3ccc(F)cc3)c2C)n1N	19*	-1	0	-22	-38	2	-6	-7
Cc1cc(C)c(C(=O)COC(=O)c2cccc(S(=O)(=O)N3CCOCC3)c2)cc1C	nt	nt	-2	-5	13	0	nt	nt
Cc1cc(C)n(CCNC(=O)c2cc(COc3ccc4ncccc4c3)on2)n1	-4	-18	13	9	-9	29	nt	nt
Cc1ccc(S(=O)(=O)N2[C@@H](c3cccc(Cl)c3)C(C(=O)O)=CC[C@H]2c2ccc(Cl)cc2)cc1	nt	nt	35	19	22	10	nt	nt
Cc1csc(NC(=O)c2cc3c(s2)CCCCC3)n1	61*	92*	77*	95*	27	91*	79*	77*
NNC(=O)c1cccc(COc2ccc(Br)cc2)c1	60*	0	-67	-14	0	23	49*	17*
CCN1C(=O)[C@H]2[C@@H](c3ccc(C(F)(F)F)cc3)N[C@]3(CCCN(CC4CCCCC4)C3=O)[C@H]2C1=O	nt	nt	-6	2	15	1	nt	nt
CS(=O)(=O)c1ccc2nc(NC(=O)c3cc([N+](=O)[O-])cc([N+](=O)[O-])c3)sc2c1	3	-8	-32	-12	-26	-3	nt	nt
O=C(CC(O)(c1ccccc1)C(F)(F)C(F)F)c1cccs1 (stereo not drawn)	0	9	-16	-17	3	-7	nt	nt
Cc1ccc(N2CCN(C(C(=O)Nc3c(C)cccc3C)c3cccc(F)c3)CC2)cc1 (stereo not drawn)	nt	nt	nt	nt	2	5	nt	nt
Cc1nn(C2CCS(=O)(=O)C2)c(C)c1CN(C)C(=O)c1ccccc1 (stereo not drawn)	nt	nt	9	8	13	-14	nt	nt
Nc1cc2nsnc2cc1Br	25*	8	-5	-4	24	96*	14	-5
